# Data: the supplement of paper PMC10849652
# The full data set covers some 8,800 targets. This sample favours those with a hit. About 0.5% of all pairs of compound and target were hits. Values without a mark were called inactive.
# Legend:
# Assay in all cases: log2 fold change, soluble protein after heating vs DMSO (PISA); higher = thermal stabilisation; K562 lysate, 10 uM; active = over 0.2 and 3.5 SD of the protein, either way, in both replicates (recomputed)
# [1] = compound: CN1CC[C@H](c2c(O)cc(O)c3c(=O)cc(-c4ccccc4Cl)oc23)[C@H](O)C1 [alvocidib]
# How it was run: (§1)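 Following dounce homogenisation of K562 pellets in PBS pH 7.4 with 1 mM MgCl2, crude extract at 1 mg/mL protein was incubated for 30 min with 10 μM compound. Aliquots were then heated for 3 min over 48°C-58°C and pooled, NP-40 was added to 0.5% at 4°C, and soluble protein was recovered as the supernatant at 21,000xg for 90 min. Channel-sum-equalised TMTpro 16plex LC-MS/MS quantified this protein. Each value, from duplicates, is a log-two fold change in thermal stability relative to solvent controls.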
# [2] = compound: CN1CCc2c(c3ccccc3n2Cc2ccc(C(=O)NO)cc2)C1 [Tubastatin A]
# How it was run: as §1
# [3] = compound: CNC(=O)C1=CC=CC=C1NC2=NC(=NC=C2Cl)NC3=C(C=C(C=C3)N4CCOCC4)OC
# How it was run: as §1
# [4] = compound: CNC(=O)c1ccc(Nc2ncc(C(F)(F)F)c(NCc3nccnc3N(C)S(C)(=O)=O)n2)cc1 [defactinib]
# How it was run: as §1
# [5] = compound: CNc1nc(-c2ccc3c(N)n[nH]c3c2)cc(N2C[C@@H](C(=O)NC3CCCCC3)CC[C@H]2C)n1
# How it was run: as §1
# [6] = compound: COC(=O)N[C@@H](C)CNc1nccc(-c2cn(C(C)C)nc2-c2cc(Cl)cc(NS(C)(=O)=O)c2F)n1 [encorafenib]
# How it was run: as §1
# [7] = compound: COC(=O)[C@H](CCSC)NC(=O)C1=C(C=C(C=C1)NC[C@H](CS)N)C2=CC=CC=C2
# How it was run: as §1
# [8] = compound: COc1cc(Nc2ncc3c(n2)-c2ccc(Cl)cc2C(c2c(F)cccc2OC)=NC3)ccc1C(=O)O [alisertib]
# How it was run: as §1
# [9] = compound: COc1cc2nc(-c3cc(F)ccc3O)nc(N[C@@H]3CNC[C@H]3C(C)(C)O)c2cc1OC
# How it was run: as §1
# [10] = compound: COc1cc2ncnc(Nc3ccc(F)c(Cl)c3)c2cc1OCCCN1CCOCC1 [gefitinib]
# How it was run: as §1
# [11] = compound: CS(=O)(=O)CCNCc1ccc(-c2ccc3ncnc(Nc4ccc(OCc5cccc(F)c5)c(Cl)c4)c3c2)o1 [lapatinib]
# How it was run: as §1
# [12] = compound: CS(=O)(=O)N1CCN(Cc2cc3nc(-c4cccc5[nH]ncc45)nc(N4CCOCC4)c3s2)CC1 [pictilisib]
# How it was run: as §1
# [13] = compound: C[C@@H](Oc1cc(-c2cnn(C3CCNCC3)c2)cnc1N)c1c(Cl)ccc(F)c1Cl [crizotinib]
# How it was run: as §1
# [14] = compound: C[C@H](C1=CC=C(C=C1)C(=O)NC2=C3C=CNC3=NC=C2)N
# How it was run: as §1
# [15] = compound: C[C@H](Nc1ncnc2nc[nH]c12)c1cc2cccc(Cl)c2c(=O)n1-c1ccccc1 [duvelisib]
# How it was run: as §1
# [16] = compound: Cc1cc(Nc2cc(CN3CCOCC3)c3nc(C)c(Cc4ccc(Cl)cc4F)n3n2)n[nH]1 [gandotinib]
# How it was run: as §1
# [17] = compound: Cc1cc(Nc2cc(N3CCN(C)CC3)nc(Sc3ccc(NC(=O)C4CC4)cc3)n2)n[nH]1 [tozasertib]
# How it was run: as §1
# [18] = compound: Cc1ccc(-n2nc(C(C)(C)C)cc2NC(=O)Nc2ccc(OCCN3CCOCC3)c3ccccc23)cc1 [doramapimod]
# How it was run: as §1
# [19] = compound: Cc1ccc(NC(=O)c2ccc(CN3CC[C@H](N(C)C)C3)c(C(F)(F)F)c2)cc1Nc1nccc(-c2cncnc2)n1 [bafetinib]
# How it was run: as §1
# [20] = compound: Cc1cccc(CC(=O)N2CCc3c2ccc(-c2cn(C)c4ncnc(N)c24)c3F)n1
# How it was run: as §1
# Sequence of UniProt P52948 (P52948 whole entry, looked up): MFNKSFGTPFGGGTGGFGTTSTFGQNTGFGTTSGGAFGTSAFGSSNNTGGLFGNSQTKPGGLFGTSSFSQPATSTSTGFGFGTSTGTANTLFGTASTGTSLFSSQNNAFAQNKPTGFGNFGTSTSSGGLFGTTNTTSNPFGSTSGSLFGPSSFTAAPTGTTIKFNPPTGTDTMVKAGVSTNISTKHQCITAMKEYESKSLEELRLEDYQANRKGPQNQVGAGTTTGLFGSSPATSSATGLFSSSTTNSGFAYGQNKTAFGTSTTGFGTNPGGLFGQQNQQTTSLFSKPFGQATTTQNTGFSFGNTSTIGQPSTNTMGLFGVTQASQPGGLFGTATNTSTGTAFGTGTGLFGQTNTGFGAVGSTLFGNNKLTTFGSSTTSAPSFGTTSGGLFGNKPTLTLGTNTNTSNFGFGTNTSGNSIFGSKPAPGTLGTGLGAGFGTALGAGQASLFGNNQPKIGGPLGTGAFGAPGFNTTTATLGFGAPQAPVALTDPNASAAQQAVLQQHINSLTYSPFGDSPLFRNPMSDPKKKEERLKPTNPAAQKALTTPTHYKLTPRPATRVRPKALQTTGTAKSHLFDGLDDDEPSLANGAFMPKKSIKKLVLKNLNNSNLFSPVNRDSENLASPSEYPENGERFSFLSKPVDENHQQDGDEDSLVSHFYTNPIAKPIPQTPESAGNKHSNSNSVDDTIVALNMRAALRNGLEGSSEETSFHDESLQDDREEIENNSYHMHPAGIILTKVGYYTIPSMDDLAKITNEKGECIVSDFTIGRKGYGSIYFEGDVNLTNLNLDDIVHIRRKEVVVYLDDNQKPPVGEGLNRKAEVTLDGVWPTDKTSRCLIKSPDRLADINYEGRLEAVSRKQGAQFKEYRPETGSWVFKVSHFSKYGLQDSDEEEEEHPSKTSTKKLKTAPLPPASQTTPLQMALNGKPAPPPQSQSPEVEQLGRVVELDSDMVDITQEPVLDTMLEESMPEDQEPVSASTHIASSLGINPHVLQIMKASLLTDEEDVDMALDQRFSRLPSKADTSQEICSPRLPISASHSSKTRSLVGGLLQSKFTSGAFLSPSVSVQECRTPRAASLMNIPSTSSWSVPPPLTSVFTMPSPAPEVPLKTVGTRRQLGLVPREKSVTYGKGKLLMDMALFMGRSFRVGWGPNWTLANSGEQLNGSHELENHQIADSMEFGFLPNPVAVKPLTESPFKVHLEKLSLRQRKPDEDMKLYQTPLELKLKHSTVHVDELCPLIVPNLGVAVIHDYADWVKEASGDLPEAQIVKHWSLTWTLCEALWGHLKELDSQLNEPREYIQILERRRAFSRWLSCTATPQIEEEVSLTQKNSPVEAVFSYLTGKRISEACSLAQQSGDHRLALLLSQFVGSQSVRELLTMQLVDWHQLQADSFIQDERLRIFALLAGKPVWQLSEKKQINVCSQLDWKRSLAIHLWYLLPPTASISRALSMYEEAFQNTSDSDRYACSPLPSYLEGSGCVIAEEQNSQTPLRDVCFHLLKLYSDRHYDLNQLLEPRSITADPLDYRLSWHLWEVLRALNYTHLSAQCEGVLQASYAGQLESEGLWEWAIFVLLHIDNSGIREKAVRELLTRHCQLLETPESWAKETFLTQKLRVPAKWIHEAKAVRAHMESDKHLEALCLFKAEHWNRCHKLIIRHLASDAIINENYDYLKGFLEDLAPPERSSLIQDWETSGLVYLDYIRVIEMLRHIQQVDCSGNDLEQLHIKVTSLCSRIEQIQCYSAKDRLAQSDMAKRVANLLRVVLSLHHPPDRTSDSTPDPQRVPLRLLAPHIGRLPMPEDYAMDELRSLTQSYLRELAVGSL
# Sequence of UniProt Q9BSD7 (Q9BSD7 whole entry, looked up): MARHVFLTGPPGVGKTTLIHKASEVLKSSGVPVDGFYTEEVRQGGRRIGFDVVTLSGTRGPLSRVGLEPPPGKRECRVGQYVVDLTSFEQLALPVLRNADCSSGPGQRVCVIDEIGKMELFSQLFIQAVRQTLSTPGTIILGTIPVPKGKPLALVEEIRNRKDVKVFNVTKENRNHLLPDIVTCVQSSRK
# Sequence of UniProt Q8N1F7 (Q8N1F7 whole entry, looked up): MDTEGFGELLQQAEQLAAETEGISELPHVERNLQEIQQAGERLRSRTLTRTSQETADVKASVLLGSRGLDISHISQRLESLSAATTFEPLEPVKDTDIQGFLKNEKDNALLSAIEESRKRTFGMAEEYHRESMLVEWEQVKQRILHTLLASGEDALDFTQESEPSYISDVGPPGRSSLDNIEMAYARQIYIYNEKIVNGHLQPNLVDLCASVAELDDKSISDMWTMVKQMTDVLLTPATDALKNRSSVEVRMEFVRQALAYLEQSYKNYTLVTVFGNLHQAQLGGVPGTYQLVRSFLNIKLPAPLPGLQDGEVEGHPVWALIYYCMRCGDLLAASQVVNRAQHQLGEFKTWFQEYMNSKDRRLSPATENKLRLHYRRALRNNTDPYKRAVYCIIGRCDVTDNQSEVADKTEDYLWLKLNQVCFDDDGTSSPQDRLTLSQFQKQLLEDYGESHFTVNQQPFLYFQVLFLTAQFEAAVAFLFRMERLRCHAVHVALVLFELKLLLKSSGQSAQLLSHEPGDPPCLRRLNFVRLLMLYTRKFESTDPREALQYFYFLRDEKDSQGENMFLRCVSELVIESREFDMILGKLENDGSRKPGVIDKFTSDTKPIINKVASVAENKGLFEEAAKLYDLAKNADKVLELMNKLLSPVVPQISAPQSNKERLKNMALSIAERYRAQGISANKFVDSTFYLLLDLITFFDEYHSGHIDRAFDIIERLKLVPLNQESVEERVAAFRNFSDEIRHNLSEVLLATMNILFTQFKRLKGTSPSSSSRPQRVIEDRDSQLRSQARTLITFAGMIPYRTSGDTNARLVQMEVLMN
# Sequence of UniProt O96013 (O96013 whole entry, looked up): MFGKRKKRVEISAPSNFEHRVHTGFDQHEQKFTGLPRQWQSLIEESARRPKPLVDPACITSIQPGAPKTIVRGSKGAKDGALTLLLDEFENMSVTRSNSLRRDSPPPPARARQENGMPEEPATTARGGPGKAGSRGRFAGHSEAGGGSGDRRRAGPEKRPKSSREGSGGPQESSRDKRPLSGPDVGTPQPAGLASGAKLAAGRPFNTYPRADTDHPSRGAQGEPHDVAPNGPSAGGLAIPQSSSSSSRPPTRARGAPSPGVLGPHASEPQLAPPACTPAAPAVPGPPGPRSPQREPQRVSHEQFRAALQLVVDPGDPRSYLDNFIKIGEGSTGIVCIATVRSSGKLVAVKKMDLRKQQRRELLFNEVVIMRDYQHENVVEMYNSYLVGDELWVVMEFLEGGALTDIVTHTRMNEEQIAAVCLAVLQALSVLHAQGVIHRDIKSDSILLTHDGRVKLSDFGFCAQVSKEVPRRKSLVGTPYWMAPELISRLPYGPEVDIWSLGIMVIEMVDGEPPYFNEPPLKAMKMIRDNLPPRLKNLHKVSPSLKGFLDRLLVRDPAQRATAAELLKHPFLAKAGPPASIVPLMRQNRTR
# Sequence of UniProt Q12769 (Q12769 whole entry, looked up): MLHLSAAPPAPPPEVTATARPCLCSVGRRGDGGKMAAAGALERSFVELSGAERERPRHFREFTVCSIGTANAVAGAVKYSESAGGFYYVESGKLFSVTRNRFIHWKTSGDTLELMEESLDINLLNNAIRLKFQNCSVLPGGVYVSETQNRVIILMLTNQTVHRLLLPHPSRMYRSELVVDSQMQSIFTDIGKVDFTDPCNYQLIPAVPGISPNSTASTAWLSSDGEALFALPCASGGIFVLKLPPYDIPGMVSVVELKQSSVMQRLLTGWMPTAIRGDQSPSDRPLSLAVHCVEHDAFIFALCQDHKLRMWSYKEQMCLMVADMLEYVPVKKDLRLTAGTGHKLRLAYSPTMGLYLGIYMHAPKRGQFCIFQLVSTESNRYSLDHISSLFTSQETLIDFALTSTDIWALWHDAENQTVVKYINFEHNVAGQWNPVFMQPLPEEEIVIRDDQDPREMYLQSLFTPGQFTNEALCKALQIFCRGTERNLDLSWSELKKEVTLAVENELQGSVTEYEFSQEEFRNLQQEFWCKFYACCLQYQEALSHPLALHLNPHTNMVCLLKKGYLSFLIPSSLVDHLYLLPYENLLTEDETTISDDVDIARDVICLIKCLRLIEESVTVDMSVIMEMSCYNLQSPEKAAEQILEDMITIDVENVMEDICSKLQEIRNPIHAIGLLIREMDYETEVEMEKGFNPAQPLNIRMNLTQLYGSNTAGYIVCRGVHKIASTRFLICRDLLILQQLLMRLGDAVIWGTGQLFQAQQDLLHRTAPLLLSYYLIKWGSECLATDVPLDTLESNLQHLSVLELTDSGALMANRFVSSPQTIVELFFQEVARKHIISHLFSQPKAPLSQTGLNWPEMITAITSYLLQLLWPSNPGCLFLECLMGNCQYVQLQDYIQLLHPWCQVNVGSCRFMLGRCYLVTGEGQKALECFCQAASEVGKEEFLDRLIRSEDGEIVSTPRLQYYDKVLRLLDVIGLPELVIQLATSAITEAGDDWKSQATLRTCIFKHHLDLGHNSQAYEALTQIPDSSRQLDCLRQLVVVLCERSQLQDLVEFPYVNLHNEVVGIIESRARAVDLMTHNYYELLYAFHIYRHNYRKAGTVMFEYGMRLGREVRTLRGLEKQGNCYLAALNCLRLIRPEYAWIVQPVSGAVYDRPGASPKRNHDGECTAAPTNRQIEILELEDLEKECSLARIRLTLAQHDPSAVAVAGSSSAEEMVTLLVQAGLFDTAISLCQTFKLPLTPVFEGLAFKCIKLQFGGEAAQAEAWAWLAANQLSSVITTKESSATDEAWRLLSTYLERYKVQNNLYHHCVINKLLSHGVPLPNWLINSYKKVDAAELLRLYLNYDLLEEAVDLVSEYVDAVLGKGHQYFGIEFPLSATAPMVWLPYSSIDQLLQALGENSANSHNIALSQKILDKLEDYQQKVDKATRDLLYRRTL
Target,log2 fold change [1],log2 fold change [2],log2 fold change [3],log2 fold change [4],log2 fold change [5],log2 fold change [6],log2 fold change [7],log2 fold change [8],log2 fold change [9],log2 fold change [10],log2 fold change [11],log2 fold change [12],log2 fold change [13],log2 fold change [14],log2 fold change [15],log2 fold change [16],log2 fold change [17],log2 fold change [18],log2 fold change [19],log2 fold change [20]
NTPCR (UniProt Q9BSD7),0.007,-0.163,0.055,0.009,0.027,0.005,-0.007,0.007,0.058,-0.057,-0.003,-0.028,-0.071,0.031,-0.003,-0.094,-0.028,0.011,-0.044,-0.052
PAK4 (UniProt O96013),-0.019,-0.038,0.27,0.441,-0.021,-0.173,-0.057,0.002,0.241,-0.027,-0.147,0.139,0.037,0.163,0.05,0.709 (active),0.18,-0.236,-0.011,-0.12
NUP93 (UniProt Q8N1F7),-0.006,-0.085,-0.013,0.023,-0.097,0.029,0.027,0.01,-0.007,0.014,-0.011,-0.029,-0.03,-0.027,-0.03,-0.158,0.015,0.022,-0.054,0.07
MSH3 (UniProt P20585),0.021,-0.004,0.008,0.023,0.057,0.02,-0.013,-0.027,0.006,-0.012,-0.021,-0.005,-0.004,-0.018,-0.001,-0.019,0.021,0.019,-0.003,0.028
MTMR6 (UniProt Q9Y217),-0.034,-0.019,0,-0.042,-0.047,0.028,-0.092,0.022,0.004,-0.053,0.017,0.025,-0.037,0.071,0.02,-0.024,0.014,0.056,0.001,-0.113
NUP98 (UniProt P52948),-0.019,-0.117,0.029,0.031,0.047,0.064,-0.04,0.01,0.017,0.011,0.007,-0.041,0.017,-0.014,-0.04,0.01,-0.033,-0.024,-0.024,0.043
NT5DC2 isoform 2 (UniProt Q9H857),-0.037,0.02,0.026,0.007,0.032,-0.037,-0.035,0.013,-0.001,-0.055,-0.036,-0.019,0.004,-0.018,-0.01,0.021,-0.019,-0.029,-0.027,-0.027
NUP160 (UniProt Q12769),0.029,-0.143,0.045,0.004,-0.03,0.059,-0.195,0.015,0.004,0.031,0.004,-0.046,-0.028,0.003,-0.007,-0.102,0.015,0.032,-0.059,-0.007
